PABP1 MLLE inh – blocks PAM2 peptide binding to the PABP1 MLLE domain; P11940; GST-MLLE / FITC-PAM2 fluorescence polarization; inhibition, % at 20 µM; hit rate 0.36% among 360,000; AID 588489; in the data active = inhibition above about 35%, passing the limit was not always enough;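 note: plate controls were DMSO wells with GST-MLLE for no effect and wells lacking GST-MLLE protein for full effect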
eIF4H inh – inhibitors of RNA binding by human eIF4H | AID 2012 | Q15056 | inhibition, % at 35 µM | eIF4H fluorescence polarization binding assay | hit rate 0.94% among 290,000;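 note: calls also rest on retests at 20 µM and on dose response follow-up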
EBV gp42 block – blocks Epstein-Barr virus glycoprotein 42 binding; Q1HVG2; hit rate 0.42% among 220,000; Fluorescence polarization binding assay, mP read-out; inhibition, % (tested at 21.74 µM); in the data active = inhibition above about 50%
Target sequence (Q1HVG2 whole entry, looked up): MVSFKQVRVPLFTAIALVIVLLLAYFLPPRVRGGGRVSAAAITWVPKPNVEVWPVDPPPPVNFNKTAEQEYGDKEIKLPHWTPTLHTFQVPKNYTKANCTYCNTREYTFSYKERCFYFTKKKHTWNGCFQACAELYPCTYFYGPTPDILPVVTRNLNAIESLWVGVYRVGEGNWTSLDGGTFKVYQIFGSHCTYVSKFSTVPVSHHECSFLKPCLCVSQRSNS
MEX-5 binding – C. elegans MEX-5 TCR-2 RNA binding activity. Q9XUB2. MEX-5/FITC-TCR2 RNA binding, fluorescence polarization; hits give low values. activity score (negative = inhibition of binding), % at 10 µM. hit rate 0.38% among 300,000. AID 1832;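 active = inhibition past about -25% in most replicates, and total fluorescence under double the plate's negative control median, limit read from the data; inconclusive = replicates evenly split on the limit, or fluorescence at least double controls; inactive = too little inhibition in most replicates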;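 note: 0% = DMSO and -100% = 5 µM competing unlabeled TCR2 RNA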
PABP FP inh – PABP-poly(A) binding inhibition | AID 2014 | hit rate 1% among 290,000 | PABP-poly(A) RNA binding, fluorescence polarization | P11940 | calls only at 35 µM;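 note: calls also rest on retests at 20 µM and on dose response follow-up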
* hit, by the source's call; i = inactive; ? = inconclusive; · = not tested or not shown; + = active, no number. The list is not random: actives were taken first. Their share in the collection is about 1.8%. Unless noted, the rule behind the calls is not given here.

SMILES	PABP1 MLLE inh	eIF4H inh	EBV gp42 block	MEX-5 binding	PABP FP inh
CC(C)(C)NC(=O)CSc1nnc(-c2ccccn2)n1Cc1ccccc1	1	-3	-8	-2	i
Cc1ccccc1-c1cnc(C(O)c2ccc(Cl)c(F)c2)[nH]1 (stereo not drawn)	0	·	·	·	·
CCOC(=O)C1(C)CCN1C(=O)c1cccc(C(F)(F)F)c1 (stereo not drawn)	7	·	·	·	·
CC(C)=CCc1c(O)cc2oc3c(CC=C(C)C)c(O)c(O)c(CC=C(C)C)c3c(=O)c2c1O	-47	58*	-15	-1	i
O=C(C/C=N\OCc1ccc([N+](=O)[O-])cc1)Nc1ccccc1	-3	-2	-4	0	i
C/C=C/C=C/[C@H]1Cc2cc(O)cc(O)c2O1	·	?	54*	-9	?
Cc1c(NC(=O)Oc2ccccc2)sc(=S)n1C	39*	-3	-27	-7	i
Cc1cc(C(F)(F)F)n(-c2nc(C(=O)O)cs2)n1	-9	1.5*	-10	2	+
COc1ccc(OC)c(N/C(C)=C/C(=O)c2ccncc2)c1	-4	?	·	-2	+
COCCOC(=O)C1=C(C)NC(=O)NC1c1ccco1 (stereo not drawn)	15	58*	-16	-1	+
COc1ccc(OC)c(N=c2oc3c(OC)cccc3cc2C(=O)NCc2ccco2)c1	15	118*	·	-18	i
COc1ccc(S(=O)(=O)N(C(=O)C(C)C)c2ccc3oc(=O)sc3c2)cc1	38*	-7	-18	0	i
CCN(CC)CCCC(C)NC(=O)c1cc(=O)c2ccccc2o1 (stereo not drawn)	-2	-9	-9	3	?
CCCCN1C(=O)/C(=C/C=C2\Oc3ccccc3N2CC)SC1=S	i	?	104*	-28*	?
Cc1cc(C)nc(SCc2ccc(Cl)cc2)n1	6	-7	·	4	i
Cc1ccc(S(=O)(=O)Nc2cc(Cl)c(O)c3ncccc23)cc1	41*	18	·	-2	i
CCOC(=O)c1ccc(N2C(=O)C3C(/C=C/c4ccccc4)OC4(C(=O)c5ccccc5C4=O)C3C2=O)cc1 (stereo not drawn)	0	57	5	2	+
COc1ccc(NC(=O)C2Cc3c(-c4cccc(NC(C)=O)c4)ccnc3O2)cn1 (stereo not drawn)	13	·	·	·	·
COCCCn1c(=NC(=O)c2ccccc2)c(C#N)cc2c(=O)n3cccc(C)c3nc21	170	?	52*	?	?
COc1ccc(-c2ccccc2)cc1NC(=O)C1(C)CCN1C(=O)C(C)C (stereo not drawn)	-1	·	·	·	·
CCCCN(C(=O)c1ccc([N+](=O)[O-])o1)c1c(N)n(CC(C)C)c(=O)[nH]c1=O	37	·	·	-28*	·
O=C(CCCN1C(=O)CCC1=O)Nc1ccccc1F	34*	8	-8	1	i
NS(=O)(=O)c1ccc(Nc2nc(-c3ccc(O)cc3O)cs2)cc1	31	2	0	-45*	i
Cc1cc([N+](=O)[O-])ccc1-c1ccc(/C=N/NC(=O)Cc2ccccc2)o1	38	?	89*	-15	i
Cc1ccc(C2(C(F)(F)F)NC(=O)N3CCCN=C3S2)cc1 (stereo not drawn)	-6	-12	-14	-1	i
SMILES	PABP1 MLLE inh	eIF4H inh	EBV gp42 block	MEX-5 binding	PABP FP inh
Cc1cccn2c(=O)c3cc(C(=O)NCCCn4ccnc4)n(C)c3nc12	15	91*	39	-20	+
CSc1cccc(NC(=O)CCCOc2cc(=O)n(C)c3ccccc23)c1	-7	·	·	·	·
COc1ccc(-n2cccc2/C=C2\C(=N)N3N=C(C(C)C)SC3=NC2=O)cc1	-3	-8	6	0	i
CCOC(=O)C1=C[C@@H](C(C)(C)C)N(S(=O)(=O)c2ccccc2C)[C@H]1c1ccc(Cl)cc1	12	·	·	·	·
O=C(O)c1cccc(-n2cccc2/C=C2/NC(=O)N(c3cccc(Cl)c3)C2=O)c1	-67	97*	-25	·	+
Cc1nnc(NC(=O)COc2ccc3c(C)cc(=O)oc3c2)s1	7	61	51*	1	i
O=c1[nH]c(/C=C/c2cccc3ccccc23)nc2ccccc12	-49	-1	-100	-50*	i
CC(C)(C)OC(=O)CN1C(=O)S/C(=C\c2ccc(-c3cccc(C(=O)O)c3)o2)C1=O	·	65*	·	-9	i
COc1ccc(C2CC(c3c(O)cc(C)oc3=O)=NCCS2)c(OC)c1 (stereo not drawn)	-30	74*	-11	·	+
CC1(C)Oc2ccc3ccc(=O)oc3c2[C@H](O)[C@H]1O	1	·	·	·	·
CC(C)CC(NC(=O)C(COCc1ccccc1)NC(=O)OC(C)(C)C)C(=O)NN (stereo not drawn)	11	+	-1	1	i
Cc1cccc(N2CCN(C(=O)COc3noc4nc(C)cc(C)c34)CC2C)c1 (stereo not drawn)	5	·	·	·	·
Brc1ccc(-c2nc3c4ccccc4ccn3c2Cc2ccccc2)cc1	-16	·	·	·	·
CCCC(C)(C)C(=O)N1CCC1(C)C(=O)NS(=O)(=O)c1ccc(Br)cc1 (stereo not drawn)	-7	·	·	·	·
CCN(CC)C(=O)C1=C(C)N(CCC2=CCCCC2)C(=O)C(CC(=O)NC(c2ccccc2)c2ccccc2)C1 (stereo not drawn)	-2	·	·	·	·
O=[N+]([O-])/C(C(=C(Cl)Cl)N1CCN(Cc2ccccc2)CC1)=C1\NCCN1Cc1ccc(Cl)nc1	-5	4	2	3	i
O=C1NC(=O)C(CC(=O)N(Cc2cccs2)C2(C(=O)NC3CCCCC3)CCCCC2)N1 (stereo not drawn)	7	+	-11	2	+
COCCN1C[C@@H](CO)O[C@@H](n2cnc3c(NCCO)ncnc32)C1	-18	·	·	·	·
CCOC(=O)CSc1nc2c(sc(=S)n2-c2ccccc2OC)c(=O)n1Cc1ccco1	38*	4	-8	-2	i
CC(=O)N1CCc2c(sc(NC(=O)C3CCCN3S(=O)(=O)c3cccs3)c2C(N)=O)C1 (stereo not drawn)	32	·	·	-35*	·
CCc1ccc(OS(=O)(=O)c2cn(C)c(=O)n(C)c2=O)cc1	41*	-5	-6	-2	i
Cc1c(NC(=O)c2cccc(NC(=O)C(C)Oc3ccccc3)c2)c(=O)n(-c2ccccc2)n1C (stereo not drawn)	-14	·	·	·	·
Fc1ccc(-c2nc3c4ccccc4ccn3c2Cc2ccsc2)cc1	-5	·	·	·	·
Cc1ccc(S(=O)(=O)N2CCOCC2)cc1C(=O)N1C(=O)c2cccc(N)c2C1=O	10	57*	36	-3	+
CN(CC(=O)Nc1ccc(Cl)cc1)C(=O)CN1C(=O)C2CCCCC2C1=O (stereo not drawn)	-1	·	·	·	·
SMILES	PABP1 MLLE inh	eIF4H inh	EBV gp42 block	MEX-5 binding	PABP FP inh
CCOC(=O)c1c(C)[nH]c(C(=O)N/N=C\c2ccccc2O)c1C	8	14	1	-8	+
COC(=O)[C@H](CC(C)C)NC(=O)CC[C@H]1O[C@@H](n2cc(C)c(=O)[nH]c2=O)C[C@@H]1O	-1	·	·	·	·
Cc1cccc(OCCN2C(=O)C(=O)c3cccc(C)c32)c1	-6	1.1*	-2	1	i
CCCCCCn1c(-c2cccs2)n[nH]c1=S	14	+	-12	-3	+
Cc1cc(C)c(O)c(NC(=S)NC(=O)Cc2ccccc2)c1	42*	-7	·	2	i
COc1ccc(NC(=O)c2cc(C3CCCCN3C(=O)c3cc(OC)c(C)c(OC)c3)on2)c(C)c1 (stereo not drawn)	4	·	·	·	·
O=C(CCCSc1ccccc1)Nc1nc(-c2ccco2)c(-c2ccco2)s1	-5	96*	1	-1	i

Screens as filed in PubChem BioAssay.
